Here are results for 40 compounds from PubChem BioAssay (NCATS).

Records with an inconclusive call do not appear. A number with no mark means an inactive call. Activity calls are given as the source filed them. The call rests on the fitted dose curve; in most records, active means well fitted cell-killing curve with a large enough effect; inconclusive means small, poorly fitted or top-dose-only effect, or effect the other way; inactive means no such curve, though single readings can be large or run the other way.
Potency means the concentration at half of the fitted maximal effect.

The nature of the test: Quantitative High-Throughput drug screen in 47 multiple myeloma cell lines against the NCATS MIPE library collection: OPM1_PLB cell viability assay (AID 1918989). Further: nearly all actives have a fitted effect of over 40% in size. To be noted: CellTiter-Glo, 48 h; series mostly up to 45.8 µM; viability (% of control): at the top concentration. From the text:
PI: Beverly A. Mock Ph.D.
Laboratory of Cancer Biology and Genetics,
Center for Cancer Research, National Cancer Institute,
National Institute of Health, Bethesda, Maryland
Drug resistance and disease progression are common in multiple myeloma (MM) patients, underscoring the need for new therapeutic combinations. […] We hypothesized that effective combinations would reduce MYC expression and enhance p16 activity. […] These preclinical data identify potentially useful drug combinations for evaluation in drug-resistant MM and reveal potential mechanisms of combined drug sensitivity.
Described herein is the primary MIPE qHTS used to cherrypick compounds. Validated compounds were then further tested for potential synergistic activiy.
[1] Peat TJ, Gaikwad SM, Dubois W, Gyabaah-Kessie N, Zhang S, Gorjifard S, Phyo Z, Andres M, Hughitt VK, Simpson RM, Miller MA, Girvin AT, Taylor A, Williams D, D'Antonio N, Zhang Y, Rajagopalan A, Flietner E, Wilson K, Zhang X, Shinn P, Klumpp-Thomas C, McKnight C, Itkin Z, Chen L, Kazandijian D, Zhang J, Michalowski AM, Simmons JK, Keats J, Thomas CJ, Mock BA. Drug combinations identified by high-throughput screening promote cell cycle transition and upregulate Smad pathways in myeloma. Cancer Lett. 2023 Aug 1;568:216284. doi: 10.1016/j.canlet.2023.216284. Epub 2023 Jun 24. PMID: 37356470; PMCID: PMC10408729.
SEQUENCE No. (e.g., 1, 2, 3, etc.); […] (e.g., Cells, Incubation, Reagent, etc.); VALUE and DESCRIPTION.
1; Cells; 5 uL; white, solid bottom 1536-well Greiner assay plate.
2; Compounds; 23 nL; Kalypsis pin tool (Wako USA) equipped with a 1536-well pin head to transfer to the assay plates.
3; Incubation; 48 hours; 37C incubation.
4; Reagent;5uL; CellTiter Glo (Promega).
5; Detector; 425V; Luminescence; Viewlux PerkinElmer.
NOTES (numbers refer to Sequence numbers above)
1. The cell-based screening methods employed in this study were like those previously published. Briefly, the corresponding myeloma cell lines were screened in 1,536-well plates with 500 cells, 5-uL per well for inhibition of cell viability (assessed by measuring ATP levels with CellTiterGlo).
2. NCATS MIPE 4.0 library of approved and investigational drugs were added using the Kalypsis pin tool. Wells treated with DMSO only for 100% viability and media only for 0% viability were used as controls.
3. The assay plates were covered and incubated for 48 hours in a 37C, 5% CO2 incubator with controlled humidity.
4. After 48 hours, CellTilter-GloTM luminescent substrate mix (Promega) reagent was added to the assay plate and plates we incubated for 5 min at room temperature.
5. Signal was measured as median relative luminescence units on a ViewLux (PerkinElmer) multiplate reader.
[1] Heske CM, Davis MI, Baumgart JT, Wilson K, Gormally MV, Chen L, Zhang X, Ceribelli M, Duveau DY, Guha R, Ferrer M, Arnaldez FI, Ji J, Tran HL, Zhang Y, Mendoza A, Helman LJ, Thomas CJ. Matrix Screen Identifies Synergistic Combination of PARP Inhibitors and Nicotinamide Phosphoribosyltransferase (NAMPT) Inhibitors in Ewing Sarcoma. Clin Cancer Res. 2017 Dec 1;23(23):7301-7311. doi: 10.1158/1078-0432.CCR-17-1121. Epub 2017 Sep 12. PMID: 28899971; PMCID: PMC6636827.
Background: In ATP-based viability assays light output follows the ATP content of the culture.
For the compound `COc1cc(C)c(Sc2cnc(NC(=O)c3ccc(CNC(C)C(C)(C)C)cc3)s2)cc1C(=O)N1CCN(C(C)=O)CC1` (stereo not given), the Potency was 16.6 µM (active).

As for `O=C1c2cccc(O)c2C(=O)c2c(O)cc(CO)cc21`, the “viability (% of control)” value was 95.4%.

Consider `Cc1cc(O)c2c(c1)C(=O)c1cccc(O)c1C2=O`, for which the “viability (% of control)” value was 130%.

As for `c1cc(N[C@@H]2CCNC2)nc(-c2cnc3ccc(-c4cn[nH]c4)cn23)c1`, the Potency was 16.6 µM (active).

For `CC(C)c1cnn2c(NCc3ccccc3)cc(NCCCCCCN)nc12`, the Potency was 18.7 µM (active).

On to `Nc1nc(N)c2nc(-c3cccc(O)c3)c(-c3cccc(O)c3)nc2n1`, for which the Potency is 9.35 µM (active).

Take `CC(=O)N1CCN(c2ccc(OCc3nn(C)c(C)c3-c3cccc4c(CCCOc5cccc6ccccc56)c(C(=O)O)n(Cc5cccnc5)c34)cc2)CC1`: the Potency is 0.469 µM (active).

In the case of `CC(=O)OCC(=O)[C@@]1(O)CC[C@H]2[C@@H]3CCC4=CC(=O)CC[C@]4(C)[C@@H]3C(=O)C[C@@]21C`, the “viability (% of control)” value was 137%.

Turning to `CCc1c(O)cc(O)c(C(=O)c2ccc(OCCN3CCOCC3)c(OC)c2)c1CC(=O)N(CCOC)CCOC`, the Potency is 0.662 µM (active).

Consider `N#Cc1cc(NC(=O)Nc2nnc(-c3ccncc3)s2)ccc1-c1cn[nH]c1`, for which the “viability (% of control)” value is 134%.

With `C[C@H](CCC(=O)O)[C@H]1CC[C@H]2[C@@H]3[C@H](O)C[C@@H]4C[C@H](O)CC[C@]4(C)[C@@H]3CC[C@]12C`, the “viability (% of control)” value was 99.1%.

Consider `COc1ccc(Nc2nccc(NCCO)n2)cc1`, for which the “viability (% of control)” value is 91.2%.

On to `COc1cc(C(=O)NC2CCN(C)CC2)ccc1Nc1ncc2c(n1)N(C1CCCC1)CCC(=O)N2C(C)C`, for which the Potency is 20.9 µM (active).

With `CC(C(C)N1CC(=O)NC(=O)C1)N1CC(=O)NC(=O)C1` (stereo not given), the “viability (% of control)” value was 123%.

With `CS(=O)(=O)N1CCc2c(-c3cnc(N)nc3)nc(N3CCOCC3)nc21`, the Potency was 0.332 µM (active).

With `Nc1nc(=O)n([C@H]2CSC(CO)O2)cc1F` (stereo not given in full), the “viability (% of control)” value is 114%.

Turning to `Nc1ccn(C2CO[C@H](CO)O2)c(=O)n1` (stereo not given in full), the “viability (% of control)” value is 134%.

Turning to `CC(C)(C)[C@H](NC(=O)c1ccc(N)c(Cl)c1)C(=O)N1CCC[C@@H]1C(=O)N[C@H](C#N)CC(=O)O`, the viability (% of control) is 141% [at 3.51 µM].

For the compound `Cn1cc(-c2ccc3ncc(Cc4ccc5ncccc5c4)n3n2)cn1`, the “viability (% of control)” value is 111%.

For the compound `NC(=O)c1ncn([C@@H]2O[C@H](CO)[C@@H](O)[C@@H]2O)c1O`, the “viability (% of control)” value was 119%.

For the compound `Cn1c(Nc2ccc(C(F)(F)F)cc2)nc2cc(Oc3ccnc(-c4ncc(C(F)(F)F)[nH]4)c3)ccc21`, the Potency is 16.6 µM (active).

With `NC1=N[C@H]2[C@H](CS[C@H]2CCCCC(=O)O)N1`, the “viability (% of control)” value was 117% [at 23.2 µM].

With `CCN(CC)Cc1ccc2cc(COC(=O)Nc3ccc(C(=O)NO)cc3)ccc2c1`, the Potency was 0.264 µM (active).

On to `O=C(Nc1cc2cc[nH]c2cn1)c1ccccc1`, for which the Potency was 14.8 µM (active).

As to `COc1cc(CCc2cc(NC(=O)c3ccc(N4C[C@@H](C)N[C@@H](C)C4)cc3)n[nH]2)cc(OC)c1`, the Potency is 14.8 µM (active).

`CCOC(=O)C1=C(C)NC(=S)NC1c1cccc(O)c1` (stereo not given): the Potency is 0.0296 µM (active).

In the case of `Cn1cc(C2=C(c3c4n(c5ccccc35)CCC(CN)C4)C(=O)NC2=O)c2ccccc21` (stereo not given), the Potency is 7.43 µM (active).

Consider `CC(C)[C@H](CO)Nc1nc(Nc2cccc(Cl)c2)c2ncn(C(C)C)c2n1`, for which the Potency is 23.5 µM (active).

For `Cc1cnc(NC(=O)Nc2cc(Br)c(C)cc2OC[C@@H]2CNCCO2)cn1`, the Potency was 0.526 µM (active).

With `O=C(O)CCCCCC(=O)NN=C1CCCC1`, the “viability (% of control)” value is 131%.

For `Nc1nc(=O)n([C@H]2C[C@H](O)[C@@H](CO)O2)cc1F`, the Potency is 0.0469 µM (active).

Regarding `OCc1ccccc1O[C@@H]1O[C@H](CO)[C@H](O)[C@H](O)[C@H]1O`, the “viability (% of control)” value is 160%.

Turning to `COC(=O)[C@H](CCCN=C(N)N)NS(=O)(=O)c1ccc(C)cc1`, the “viability (% of control)” value was 137%.

On to `CCS(=O)(=O)Nc1ccc2[nH]c(O)c(C(=Nc3ccc(CN4CCCCC4)cc3)c3ccccc3)c2c1`, for which the Potency is 0.332 µM (active).

On to `OC[C@@H](O)[C@@H](O)[C@H](O)[C@@H](O)CO`, for which the “viability (% of control)” value is 129%.

`CC(=O)OCC(=O)[C@@]12N=C(C)O[C@H]1C[C@H]1[C@@H]3CCC4=CC(=O)C=C[C@]4(C)[C@@H]3[C@@H](O)C[C@@]12C`: the “viability (% of control)” value was 114%.

With `COc1cc([C@@H]2c3cc4c(cc3[C@@H](O[C@@H]3O[C@@H]5CO[C@@H](c6cccs6)O[C@@H]5[C@H](O)[C@@H]3O)[C@H]3COC(=O)[C@H]23)OCO4)cc(OC)c1O`, the Potency was 1.18 µM (active).

In the case of `CC(=O)NC(CS)C(=O)O` (stereo not given), the “viability (% of control)” value was 103%.

For the compound `c1ccc(CNc2nc(NCc3ccccc3)c3ccccc3n2)cc1`, the Potency is 7.43 µM (active).

As for `C=C[C@@H]1CN2CCC1C[C@H]2[C@H](O)c1ccnc2ccc(OC)cc12` (stereo not given in full), the “viability (% of control)” value is 86.6%.
